Rows were chosen to be rich in hits. Some 0.69% of all compounds tested hit in one or more screens of this group.
Vif-A3G inh = Vif-A3G binding inhibition | hit rate 0.076% among 410,000 | HeLa A3G-eYFP + Vif (tagged APOBEC3G with the HIV-1 protein that degrades it), YFP fluorescence, overnight | Potency, µM (titrated, usually from 46.1 µM), for inactives: at the top dose activity, negative = active, most hits filed as inhibitors | AID 602310 | Q9HC16; further: on the % scale 0 is the no-effect control and ±100 the full control effect; nearly all actives have a fitted effect of over 60% in size
Target sequence (Q9HC16 whole entry, looked up): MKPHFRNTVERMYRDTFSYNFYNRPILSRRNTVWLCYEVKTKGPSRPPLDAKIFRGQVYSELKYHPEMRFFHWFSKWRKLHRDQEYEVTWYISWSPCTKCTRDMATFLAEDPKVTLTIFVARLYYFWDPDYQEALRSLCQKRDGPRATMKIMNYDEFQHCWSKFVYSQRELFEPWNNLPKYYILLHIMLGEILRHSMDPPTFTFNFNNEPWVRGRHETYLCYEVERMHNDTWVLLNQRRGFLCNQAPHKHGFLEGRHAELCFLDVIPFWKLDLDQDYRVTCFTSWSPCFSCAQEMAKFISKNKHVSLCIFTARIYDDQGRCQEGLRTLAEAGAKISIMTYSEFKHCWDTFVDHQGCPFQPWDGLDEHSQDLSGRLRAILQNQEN
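Read-out is eYFP fluorescence (Ex 488/Em 500-530) from Vif-expressing HeLa A3G-eYFP cells; more signal means A3G escaped Vif-mediated degradation. Cells plated overnight, compound pinned in, incubated overnight at 37 deg C.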
PINK1 modulator = PINK1 expression modulation; Potency, µM (series often up to 76.6 µM), inactives show top-dose activation (PINK1 increase), actives largely listed as activators; PINK1 immunofluorescence, high-content cytometry, 24 h; hit rate 0.2% among 410,000; active means well fitted activation curve with a large enough effect; inconclusive means small, poorly fitted or top-dose-only effect; cell line not stated here; further: % of control where 0% means no effect; nearly all actives have a fitted effect of over 65% in size
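PINK1 protein, normally rapidly degraded, was detected by immunofluorescence after 24 hour compound treatment of a stable cell line. Titration data (5 concentrations) came from laser-scanning cytometry, with CCCP-treated wells as controls.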
Vif-APOBEC3F blk = Vif-A3F binding inhibition. AID 602313. HeLa A3F-eYFP + Vif (tagged APOBEC3F with the HIV-1 protein that degrades it), YFP fluorescence increase. hit rate 0.2% among 390,000. Potency, µM (top dose mostly 46.1 µM), for inactives: top-dose activity, negative = active; further: % of control where 0% means no effect; nearly all actives have a fitted effect of over 65% in size
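HeLa cells stably expressing Vif plus C-terminally eYFP-tagged A3F were seeded, incubated overnight at 37 deg C, dosed with compound, incubated overnight again at 37 deg C. Yellow fluorescence (Ex 488/Em 500-530) reported blocked Vif-mediated A3F-eYFP degradation.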
FUS suppressor = suppressors of FUS proteinopathy in yeast. Potency, µM (highest dose often 76.6 µM), most hits filed as activators. S. cerevisiae FUS-expressing, growth rescue, OD600, 24 h. AID 1347120. hit rate 0.24% among 390,000;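 further: plate controls were DMSO vehicle for no effect and reference control for full effect; nearly all actives have a fitted effect of over 55% in size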
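Galactose (2%) drives FUS expression in yeast precultured in raffinose; seeding density OD 0.005. Test compounds incubated 24hr at 30C and 99% humidity before absorbance at 600 nm was measured.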
GRP78 ERSR act = inducers of ER stress response in human glioma cells | U87-MG GRP78 promoter luciferase reporter, 16 h | Potency, µM, without a hit: at the highest dose activation, usual class: activators | hit rate 0.02% among 420,000 | AID 602332; further: series mostly up to about 76 µM; % of control where 0% means no effect; nearly all actives have a fitted effect of over 35% in size
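Stably transfected U87-MG human glioma cells carrying a GRP78-based luminescent sensor were seeded at 1000 cells/well, pin-dosed with compounds and incubated 16 h. Luciferase reagent was then added, and end-point luminescence was read after 10 min at room temperature.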
Abeta yeast res = compounds reversing amyloid beta toxicity in yeast | yeast expressing A-beta42, growth rescue, OD600, 48 h; response scale: 0% DMSO, 100% iron-clioquinol control | Potency, µM (doses to about 46.1 µM), most hits filed as activators | hit rate 0.063% among 410,000; further: nearly all actives have a fitted effect of over 55% in size
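Yeast A-beta toxicity model in growth medium with pinned compounds, 48 h at 30 C; growth read as absorbance at 600 nm. Normalized to FeCl3/clioquinol equimolar mix (positive) and DMSO (negative).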
* = called active by the depositor; i = inactive; ? = inconclusive; · = no result given; [ ] = dose if it differs, or a comment. Unless noted, the call rests on the fitted dose curve; in most records, active means well fitted curve in the direction sought with a large enough effect; inconclusive means small, poorly fitted or top-dose-only effect, or another doubt; inactive means no such curve, though single readings can be large; an effect the other way counts as inactive or inconclusive. Potency means the concentration at half of the fitted maximal effect.

SMILES	Vif-A3G inh	PINK1 modulator	Vif-APOBEC3F blk	FUS suppressor	GRP78 ERSR act	Abeta yeast res
COc1cc(CNc2ncnc3c2ncn3[C@H]2CN(Cc3cccc4ccccc34)C[C@@H](CO)O2)cc(OC)c1OC	-8.6%	3.5%	·	28.2µM*	1.4%	i
COc1ccc(C(=O)COC(=O)c2cc(S(=O)(=O)N3CCCCC3)ccc2N2CCOCC2)c(OC)c1	-3.8%	-3.3%	-1.5%	15.8µM*	-6.2%	i
O=C(NC(=S)Nc1ccc(N2CCOCC2)cc1)c1ccccc1	-0.3%	-0.1%	1.9%	i	-0.3%	i
COC(=O)[C@@H]1CCCN1C(=O)c1c(OC)cc(=O)n2c1CCN(Cc1ccc3c(c1)CCO3)CC2	·	0.1%	·	·	-2.9%	·
COCCn1c(SCC(=O)c2c[nH]c3ccccc23)nnc1-c1ccncc1	-0.3%	0.8%	-6.2%	i	-1.1%	i
COc1ccc(N=Cc2oc3ccc4ccccc4c3c2O)cc1	8.91µM*	0.2%	7.94µM*	i	-1.8%	i
O=C(Nc1ccc(F)cc1)Nc1ccc2snnc2c1	-0.6%	31.6µM*	-5.2%	i	-1.0%	i
COc1cc(=O)n2c(c1C(=O)NCc1ccco1)CCN(Cc1cccc(C(F)(F)F)c1)CC2	·	1.5%	·	·	-4.7%	·
COC(=O)c1cccc(C(=O)NCc2nc(-c3cccc(NC(=O)c4ccoc4C)c3)oc2C)c1	·	3.4%	·	·	-1.9%	·
COc1cc(=O)n2c(c1C(=O)NCc1ccco1)CCN(C(=O)c1ccccc1-c1ncc[nH]1)CC2	·	1.8%	·	·	-1.9%	·
O=C(NNC1=C(C(=O)C(F)(F)F)CCC1)c1cccc(O)c1	2.7%	1.0%	-0.2%	i	-1.6%	i
O=C(NCc1ccco1)c1ccc2c(c1)N(Cc1c(F)cccc1Cl)C(=O)c1ccccc1S2	0.7%	4.9%	-3.8%	?	1.8%	i
C/C=C/C=C/C(=O)N1CC[C@]23c4ccccc4N[C@H]4N(C)c5cccc6c5[C@]42CCN([C@H]6C2OC2(C)C)[C@H]13 (stereo not given in full)	-9.8%	3.2%	0.3%	15.8µM*	0.0%	?
O=S(=O)([N-]c1nc2ccccc2nc1-[n+]1ccccc1)c1ccccc1	0.6%	?	?	i	-4.4%	i
O=C(NC(=S)N1CCN(c2ccccn2)CC1)c1ccccc1	2.4%	3.0%	22.4µM*	i	0.4%	i
CCCC[n+]1c(/C=C/c2c(OC)cc(OC)cc2OC)ccc2ccccc21	?	5.62µM*	·	·	-7.8%	·
Cc1ccc(CNC(=O)c2ccc(N3CCC4(CC3)CC(c3cccc(Br)c3)=NO4)c(N)c2)cc1	3.6%	-1.8%	5.8%	17.8µM*	-2.3%	i
Cc1cnc(C)c(-c2cc(F)cc3c2OC(CNC(=O)Cc2c(C)noc2C)C3)n1 (stereo not given)	·	-0.2%	·	·	2.3%	·
NS(=O)(=O)c1ccc(CCNC(=O)C2CCN(S(=O)(=O)c3cnc[nH]3)CC2)cc1	-2.2%	-0.4%[38.3 µM]	-13.1%	25.1µM*	-0.8%	i
O=C(Cn1nc(CNc2ccc(Br)cc2)[n+]2c1CCCCC2)c1ccc([N+](=O)[O-])cc1	3.0%	39.8µM*	-6.9%	i	-3.1%	i
C[C@H](CO)N1C[C@H](C)[C@@H](CN(C)C(=O)Nc2ccc(C(F)(F)F)cc2)Oc2c(NC(=O)Nc3ccccc3)cccc2C1=O	-15.5%	11.0%	1.4%	?	-6.1%	i
O=C(Nc1ccccc1)c1cccc(C(F)(F)F)c1	-5.1%	3.6%	1.1%	·	3.4%	i
COc1ccc(NC(=O)N(C)C[C@H]2Oc3c(NC(=O)c4nc5ccccc5s4)cccc3C(=O)N([C@@H](C)CO)C[C@H]2C)cc1	1.7%	2.1%	0.2%	15.8µM*	-2.2%	i
CCC1CN(CCNC(=O)c2cc(C)nn2CC)Cc2cc(OC)ccc2O1 (stereo not given)	·	0.6%	·	·	-4.0%	·
CCc1nc2c(OCCC3CCCCC3)cccn2c1N(C)C(=O)c1ccc(OC)cc1	-17.3%	2.0%	·	22.4µM*	11.2%	i
SMILES	Vif-A3G inh	PINK1 modulator	Vif-APOBEC3F blk	FUS suppressor	GRP78 ERSR act	Abeta yeast res
O=C(Nc1ccc([N+](=O)[O-])cc1)C(Cc1ccccc1)N1C(=O)c2cccc3cccc(c23)C1=O (stereo not given)	10µM*	10.1%	?	i	?	i
Cc1c(CC(=O)N2CCC(O)CC2)c(=O)oc2cc3c(cc12)CCC1(CCCCC1)O3	1.3%	2.3%	-4.9%	31.6µM*	-0.3%	i
CCN(CC)CCN(C(=O)c1ccc2c(c1)CCCC2)c1nc2ccc(F)cc2s1	-4.6%	?	10.9%	i	3.2%	i
COC(=O)[C@]12CCCCC=C1N(CCc1ccc(OC)c(OC)c1)C(=O)[C@H](CC(=O)NCc1ccccc1)C2	·	·	·	?	·	i
O=C(CN1CCCCC1)c1c[nH]c2ccccc12	-10.2%	1.0%	2.2%	i	-1.3%	i
COc1ccccc1NC(=O)c1sc2ncn(CC(=O)Nc3ccccc3)c(=O)c2c1C	-3.4%	-0.7%	25.1µM*	i	-4.0%	i
COc1ccccc1C(=O)N(Cc1cc2cc3c(cc2nc1N(C)C)OCO3)CC1CCCO1 (stereo not given)	·	2.0%	·	·	-2.2%	·
CCOC(=O)c1sc(NC(=O)CSc2n[nH]c(-c3ccccc3)n2)c(C#N)c1C	-0.7%	15.8µM*	-0.9%	i	-2.3%	i
Cc1ccc2c(Cl)c(C)c(N3CCCC3)nc2n1	1.7%	0.1%	22.4µM*	i	-6.7%	i
COc1ccccc1NC(=O)Cn1cnc2sc(C(=O)Nc3cc(OC)c(OC)c(OC)c3)c(C)c2c1=O	-0.7%	2.5%	-11.1%	i	-1.5%	?
Cc1nn(CCCC(=O)Nc2cc(Oc3ccc(F)cc3)cc([N+](=O)[O-])c2)c(C)c1[N+](=O)[O-]	-1.6%	-0.2%	-0.4%	·	-0.8%	i
CN(C)c1ccc(C(=O)C=Cc2ccc([N+](=O)[O-])cc2)cc1	-6.3%	-1.1%	-1.8%	i	-4.5%	i
COc1ccc(-n2c(CNC(=O)c3ccccc3C(F)(F)F)nnc2SC)cc1	·	-0.3%	·	·	-0.2%	·
COc1cc(C(=O)N2CCc3c([nH]c4ccccc34)C2c2ccc(C)cc2)cc(OC)c1OC (stereo not given)	0.9%	1.6%	2.2%	14.1µM*	-1.9%	i

Source: PubChem BioAssay (National Center for Advancing Translational Sciences (NCATS))
